System: DRIVER-selected RNA biosensor (aptazyme) pool
Experiment: maximum fold change of ribozyme cleavage across biosensor pool versus no-compound control; higher = stronger biosensor response (ligand inhibits cleavage)
Conditions: 10 µM
In short: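 Fold change of cleavage, the ratio of cleaved:uncleaved read fractions versus a no-compound condition corrected with reference sequences, is given as the maximum over all biosensors. It was measured by CleaveSeq on a pool of 1,730 array-resynthesized ribozyme biosensors transcribed by T7 with 9 mM rNTPs for 15–30 min at 37°C in the presence of one compound at 10 µM final, added from a 10x DMSO stock. After reverse transcription at 50°C, cleaved and uncleaved products were PCR-barcoded and counted by Illumina sequencing.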

Structure (SMILES) | maximum fold change
CC(=Cc1ccccc1)/C=C1N=C(/C=C/c2ccccc2)OC/1=O | 2.27
CNc1cnn(C23CC4CC(CC(CC(=O)O)(C4)C2)C3)c(=O)c1Cl | 4.5
Cc1oc(-c2ccccc2F)nc1CS(=O)(=O)CC(=O)N1CCC(Cc2ccccc2)CC1 | 4.04
O=C(Cn1ncc2c1-c1ccccc1OC2)N1CCC(Cc2ccccc2)CC1 | 3.52
O=C(NCCCc1ccccc1)C1CCN(c2nnc(N3CCCC3=O)s2)CC1 | 3.05
COc1ccc(-c2c(C)nn3c(N)c(C#N)cnc23)cc1OC | 4.07
CCOC(=O)N1CCN(C(=O)C2=C(C)C(=O)OC23CCCCC3)CC1 | 4.06
COCCNC(=S)NCc1ccc2[nH]c(C)cc2c1 | 2.32
CCOC(=O)c1cnc(SCc2cccc(C)c2)nc1N | 7.72
CCc1nc2ccc(C(=O)NCCc3ccco3)cc2nc1CC | 2.69
Cc1c(CNC2CCCc3ccccc32)c(C(=O)O)c(C)n1Cc1ccc(F)cc1 (stereo not given) | 2.39
CN(C)CCNC(=O)CCn1c(=O)c2cccn2c2cccnc21 | 3.34
O=C1N=c2sc(nn2C(=N)/C/1=Cc1c[nH]c2c1cccc2)N1CCCC1 | 7.4
CCOC(=O)c1cnc2c(C)cc(Cl)cc2c1NCCCO | 9.37
Cc1c(C(=O)NCc2ccccc2Cl)oc2c1-c1[nH]ncc1CC2 | 2.79
COc1ccc(/C=C/C(=O)Nc2nc3ccc(S(C)(=O)=O)cc3s2)cc1Br | 3.76
N#C/C(=Cc1c(Oc2cccc(c2)C)nc2n(c1=O)cccc2)/c1nc2c([nH]1)cccc2 | 7.83
CCCN(CCC)CCCNS(=O)(=O)c1ccc(OCC)c2ncccc12 | 2.96
CCOc1cc2c(cc1OCC)C1C(C(=O)N(CC)Cc3ccccc3)c3ccccc3C(=O)N1CC2 (stereo not given) | 3.54
CCNC(=S)N1CCN=C1Nc1nc(C)cc(C)n1 | 2.17
Cc1ccccc1-c1nnc(SCC(=O)N2CCC(C)CC2)o1 | 1.91
Cc1cc2c(c(=O)n1CCN(C)C)C(c1cccc(Br)c1)C(C#N)=C(N)O2 (stereo not given) | 2.39
CCCCC(C(=O)N1CCCCC1)N1C(=O)c2ccccc2C1=O (stereo not given) | 1.93
COc1ccc(OC)c(/C=C2/N=C(c3ccc(OC)c(Br)c3)OC2=O)c1 | 2.65
COCCNCc1c(C(=O)O)c(C)n(Cc2ccccc2F)c1C | 2.4
COc1ccc(CN2CCN(Cc3csc(C)c3C)CC2)c(OC)c1OC | 2.47
COc1ccc(-c2cc3c(=O)n(CC(=O)NCc4ccccn4)ncn3n2)cc1 | 3.51
CCC(C)NC(=O)Cn1cc(C=O)c2ccccc21 (stereo not given) | 4.38
Cc1ccc2c(CNC3CCC(C)CC3)c(C(=O)O)n(Cc3ccccc3F)c2c1 (stereo not given) | 2.5
C=CC[n+]1c(/C=C2\C=CC=CN2C)sc2ccccc21 | 13.8
